Screening data as filed in PubChem BioAssay.
Hits are enriched below; roughly 6.2% of the tested compounds scored in any of these assays.
HCMV antiviral: blocks human cytomegalovirus replication; HFF cells, HCMV-luciferase reporter, 72 h; hits give low values; activity change, negative = inhibition, % at 57.5 µM; 4.5% of 410,000 active; AID 1259415; in the data active means activity change below about -60%; inconclusive means no clear call, values can overlap the other calls; inactive means above about -39%
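After 16 h attachment at 37C, HFF cells received test compound and HCMV-luciferase (1 PFU/cell); reporter luminescence read 72 h later, data normalized against buffer-only and known inhibitor Salinomycin.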
FMDV antiviral: foot and mouth disease virus antiviral activity | FMDV antiviral cell-based qHTS | Potency, µM (doses to about 57.9 µM), without a hit: top-dose activity change, negative = inhibition, actives largely listed as inhibitors | 1.2% of 410,000 active; calls by dose curve; tested in HEK293T cells; further: read-out not given here; potency means the concentration at half of the fitted maximal effect; nearly all actives have a fitted effect of over 45% in size
MARV entry inh: blocks Marburg virus binding to or entry into cells | 1.8% of 300,000 active | AID 540276 | Marburg virus pseudotyped entry inhibition, cell reporter | Potency, µM (series often up to 37.8 µM), inactives show top-dose activity change, negative = inhibition, most hits filed as inhibitors; calls by dose curve; tested in HEK293 cells; further: potency means the concentration at half of the fitted maximal effect
Lassa entry inh: Lassa virus entry inhibition; Lassa virus pseudotype entry inhibition, cell reporter; Potency, µM (doses to about 37.9 µM), inactives show at the top dose activity change, negative = inhibition, most hits filed as inhibitors; 1.2% of 300,000 active; AID 540256; calls by dose curve; tested in HEK293 cells; further: potency means the concentration at half of the fitted maximal effect; nearly all actives have a fitted effect of over 50% in size
* marks the source's active call; other numbers are inactive results; ? = inconclusive; . = no result shown; + = active, no number; [ ] = dose if it differs, or a comment. On the % scale 0 is the no-effect control and ±100 the full control effect.

SMILES	HCMV antiviral	FMDV antiviral	MARV entry inh	Lassa entry inh
CCc1ccc(OCC(=O)NC(NC(=S)Nc2ccc(C)cc2C)C(Cl)(Cl)Cl)cc1 (stereo unspecified)	-63.7*	?	?	-26.8%
COc1cc(OC)c2c(-c3cccc(-c4sccc4C(C)=O)c3)cc(=O)oc2c1	-78.6*	-0.1%	.	.
COc1ccc(C(=O)Nc2ccc(Nc3ccccc3)cc2)cc1[N+](=O)[O-]	-18.4	35.5µM*	.	.
CCOC(=O)c1c(C)[nH]c(C(=O)NNC(=O)c2ccccc2F)c1C	96.7	29.7%	-24.3%	?
Cc1ccc(NC(=O)c2ccc(Nc3c([N+](=O)[O-])cc([N+](=O)[O-])cc3[N+](=O)[O-])cc2)cc1	-93.6*	12.6µM*	10µM*	?
O=C(O)C1CSC(c2ccccc2Cl)N1C(=O)c1ccc(Cl)cc1 (stereo unspecified)	-61.0*	-23.2%	?	-1.9%
Nn1c(SC/C=C/c2ccccc2)nnc1-c1ccncc1	-68.9*	-23.7%	21.6%	-19.6%
Cc1noc(C)c1C(=O)N1CCC[C@@]2(CCN(C(=O)NC(C)C)C2)C1	.	-3.3%	.	.
Cn1cnc(S(=O)(=O)N2CCC(C(=O)Nc3ccc(C#N)cc3)CC2)c1	11.8	-12.9%	.	9.8%[46.1 µM]
CCOC(=O)CSc1nc2ccsc2c(=O)n1C1CCN(C(=O)OCC)CC1	5.7	7.3%	?	-16.9%
O=C(CSc1nnc(-c2ccccc2)o1)N1CCCC1	-6.2	54.4%	27.4%[46.1 µM]	24.9%
CCN(C(=O)CCN1C(=O)/C(=C/c2ccccc2)SC1=S)C1CCS(=O)(=O)C1 (stereo unspecified)	-112.6*	-26.6%	?	?
Cc1ccc(C(=O)Nc2nnc(S(=O)(=O)N(C)Cc3ccc(F)cc3)s2)cc1	+	28.9%	.	4.5%[46.1 µM]
COc1ccc(OCCN2CCN(C(=O)c3ccc(OC(F)F)c(OC)c3)CC2)cc1	-62.8*	-27.6%	?	-26.2%[46.1 µM]
Cc1ccc(-n2c(C)cc(C(=O)CSc3n[nH]c(N)n3)c2C)cc1	-70.1*	-8.2%	-6.7%	?
O=C(O)CN1C(=O)/C(=C\c2cccc(OCc3ccccc3F)c2)SC1=S	-75.6*	20.8%	27.4%[46.1 µM]	7.5%
CCc1ccc(OCC(=O)NC(NC(=S)Nc2ccccc2OC)C(Cl)(Cl)Cl)cc1 (stereo unspecified)	-71.6*	-9.8%	-13.9%	-28.2%
CNc1cc(CSC)nc(SCc2ccc(Cl)c(Cl)c2)n1	-9.2	.	-15.3%	-20.9%
N#Cc1c(N)n(-c2ccc(N)cc2)c2nc3ccccc3nc12	39.9	7.6%	5.6%[46.1 µM]	11.5%
Cc1ccccc1N1CC(C(=O)N2CCCCCC2)CC1=O (stereo unspecified)	-2.6	14.5%	7.4%[46.1 µM]	11.1%
C[C@H]1[C@H](OC(=O)CCC(=O)NCc2ccc(C(=O)O)cc2)O[C@@H]2O[C@@]3(C)CC[C@H]4[C@H](C)CC[C@@H]1C24OO3	.	15.0%	?	?
N[C@@H](Cc1ccc(N(CCCl)CCCl)cc1)C(=O)O	-27.2	-20.4%	5.8µM*	.
CCCC(C)C1(CC)C(=O)NC(=Nc2ccccc2OC)NC1=O (stereo unspecified)	3.9	-18.2%	-3.2%	-10.4%
CC(C)CC(NC(=O)CCCNC(=O)CCC(=O)OC1O[C@H]2OC3(C)CC[C@H]4[C@H](C)CCC(C1C)C24OO3)C(=O)O (stereo partly specified)	-63.1*	8.5%	?	?
Cc1cccc(/C=C/c2nc3ccccc3c(=O)n2Cc2ccccc2)c1	-83.1*	?	?	?
SMILES	HCMV antiviral	FMDV antiviral	MARV entry inh	Lassa entry inh
Cc1[nH]c2ccccc2c1/C=C/c1nc2ccccc2c(=O)[nH]1	96.3	22.7%	?	?
COc1cc(C(=O)NN=Cc2ccc(N(CCCl)CCCl)cc2)cc(OC)c1OC	-16.9	-19.0%	?	?
CCNc1nc(NCC)n2c(SC(C(=O)Nc3cc(C)ccc3C)c3ccccc3)nnc2n1 (stereo unspecified)	22.6	?	2.0%	-5.7%
COc1cc(C(=O)NNC(=O)c2cc(S(=O)(=O)N(C)C)ccc2N2CCCC2)cc(OC)c1OC	0.4	-23.3%	.	.
C=C(C(=O)c1ccccc1)C(C(=C)C(=O)c1ccccc1)c1ccc(OC)cc1	-99.8*	28.2µM*	.	.
COc1ccc(C(=O)Nc2ccc(OCc3ccccc3)cc2)cc1[N+](=O)[O-]	10.2	0.0%	?	-8.9%
CSc1nc2nccc(-c3ccc(Oc4ccccc4)cc3)n2n1	-17.3	-27.6%	?	15.8µM*
CC(=O)NNC(=O)CN1C(=O)/C(=C/c2ccccc2)SC1=S	?	-9.0%	.	.
CCc1ccccc1N(C)S(=O)(=O)c1ccc2[nH]cc(C(=O)N3CCc4ccccc43)c(=O)c2c1	-12.0	?	?	?
